Laboratory results reported in publication PMC4552634, “A New Set of Chemical Starting Points with Plasmodium falciparum Transmission-Blocking Potential for Antimalarial Drug Discovery” (PLoS ONE, 2015).
Out of some 13,000 compounds screened, about 3,200 (25%) showed an effect of 50% or more. The list shows a part of the results.

system: P. falciparum stage V gametocytes; parameters: BacTiter-Glo ATP luminescence viability of purified stage V gametocytes in 384-well plates, per cent inhibition versus DMSO; conditions: 48 h, 5 µM; inhibitor

SMILES	% Inhibition [%]
CCOc1cc(C(=O)NCc2ccc(Cl)c(Cl)c2)ccc1-c1nc2ccc(Cl)cc2[nH]1 [TCMDC-140903]	96.39
COc1cc(OCCCN(C)Cc2ccc(OC)c(OC)c2)ccc1NC(=O)c1cccc2c(=O)c3cccc(F)c3[nH]c12 [TCMDC-131853]	16.5
CC(=O)Nc1ccc(OCCCCN(Cc2ccccc2OC(F)(F)F)c2ccc(C(F)(F)F)c(C#N)c2)c(Cl)c1 [TCMDC-132788]	39.51
O=C(Nc1cccc(CN2CCCN(CC3CCCCC3)CC2)c1)c1cc2ccccc2s1 [TCMDC-141863]	-96.88
CC(C)c1ccc(CN2CCC(CNC(=O)c3cc(-c4ccc(N(C)C)cc4)cs3)C2)cc1 (stereo not shown) [TCMDC-134440]	77.06
CC(C)c1cccc(OCC2CCN(c3ncc(C(=O)Nc4ccccc4)cc3Cl)CC2)c1 [TCMDC-134262]	5.5
CN1CCN(CCCNCc2ccc(Nc3nccc(Nc4ccc(Oc5ccccc5)cc4)n3)cc2)CC1 [TCMDC-138621]	88.79
CCc1ccc(N2C(N)=NC(N)=NC2(C)C)cc1 [TCMDC-137714]	18.99
O=C(Cc1cnc[nH]1)Nc1cccc(-c2ccc(-c3nc4ccc(C(F)(F)F)cc4[nH]3)cc2)c1 [TCMDC-136952]	-24.24
CCC(C)NC(=O)CN1CN(c2ccccc2)C2(CCN(C(=O)c3ccc(-c4ccccc4)cc3)CC2)C1=O (stereo not shown) [TCMDC-125175]	-41.83
CC(C)N(Cc1cnc(N)c(C#N)n1)c1ccc(Cl)c(Cl)c1 [TCMDC-137676]	6.722
N#Cc1ccc(-c2ccc(C(=O)Nc3ccc4c(c3)CCN(C3CCC3)CC4)nc2)cn1 [TCMDC-136030]	49.39
Oc1[nH]c2ccccc2c1N=NC(=S)N1CCOCC1 [TCMDC-124263]	29.38
C[C@@H]1CC[C@H](NC(=O)[C@H](CC2CCCC2)NC(=O)N2CCNCC2)C(=O)CN1S(=O)(=O)c1ccccn1 [TCMDC-141571]	57.62
COc1ccc(NC(=O)[C@H](CC(C)C)Nc2ccnc(NCCc3ccc(F)cc3)n2)cc1 [TCMDC-134826]	23.86
Cc1ccc(NC(=O)c2ccc(CN3CCCN(Cc4cccc(O)c4)CC3)cc2)cc1F [TCMDC-136395]	3.853
Cc1[nH]c(C)c(-c2ccc(OCc3cccc(C(F)(F)F)c3)nc2)c(=O)c1Br [TCMDC-135656]	74.31
COc1ccc(CN2CCCC(OC(c3ccc(F)cc3)c3ccc(F)cc3)C2)c(O)c1 (stereo not shown) [TCMDC-136166]	23.2
CCCCC1=CC2C(=O)C(C(=O)OC)=CN=C2C=C1OCc1ccccc1 (stereo not shown) [TCMDC-137492]	62.56
CNCC(O)c1cc(Cl)c(Cl)cc1C (stereo not shown) [TCMDC-131255]	13.21

SMILES	% Inhibition [%]
O=C(Nc1cc(Cl)ccc1O)c1cnn2c(C(F)(F)F)cc(-c3cccs3)nc12 [TCMDC-125807]	-56.02
COc1c(CN2CCCC2)cccc1-c1cc2c(-c3ccc(C(=O)O)c(C(C)C)c3)ccnc2[nH]1 [TCMDC-135050]	69.12
Cc1ccc(Nc2nccc(NCC(O)c3cccc(C(F)(F)F)c3)n2)cc1 (stereo not shown) [TCMDC-136583]	-0.2999
CN1C(=O)C(=O)N(CCCCCON=C(N)N)C1=S [TCMDC-139249]	12.53
CC(C)c1cc2c(cc1O)C(Cc1ccccc1Cl)N(C)CC2 (stereo not shown) [TCMDC-137322]	-86.96
CN1CCCN(Cc2cccc(-c3ccc(NC(=O)c4cccc(C#N)c4)cc3)c2)CC1 [TCMDC-132673]	15.02
CC(=O)N(Cc1ccccc1-c1cccc(CNCc2ccc3c(c2)OCO3)c1)C1CCN(Cc2ccccc2)CC1 [TCMDC-140526]	86.49
O=C(Nc1ccc(OC2CCN(Cc3ccsc3)CC2)c(Cl)c1)c1ccco1 [TCMDC-134271]	9.288
CC(C)(C)c1ccccc1OCCCON1C(N)=NC(N)=NC1(C)C [TCMDC-131751]	48.16
CCCCCC(C)C(C)c1cc(O)c2c(c1)OC(C)(C)CC2(O)c1ccccn1 (stereo not shown) [TCMDC-131713]	-6.865
O=C(Nc1cccc([N+](=O)[O-])c1)Nc1ccc(Cl)c(C(F)(F)F)c1 [TCMDC-123511]	-89.27
Nc1nonc1-c1nc2c(-c3cccc(Cl)c3)nccc2n1CCCNC(=O)Cc1ccc(Cl)cc1 [TCMDC-135207]	32.87
Nc1c(Cl)cc(C(O)CNCCCCCOCCc2ccccc2)cc1C(F)(F)F (stereo not shown) [TCMDC-132081]	12.69
CN(C)c1ccc(-c2ccc(C(=O)NC3CCN(Cc4ccc(C(C)(C)C)cc4)CC3)s2)cc1 [TCMDC-134354]	-40.81
CCC(CC)n1cc2c(ccc3nc(N)nc(N)c32)n1 [TCMDC-138019]	-28.37
CN(Cc1ccccc1)C1CCCN(c2cc(NC(=O)c3cccs3)ccn2)C1 (stereo not shown) [TCMDC-135007]	-39.99
Cc1cc2ncn(-c3nccc(NCc4ccc(F)cc4)n3)c2cc1C [TCMDC-135877]	11.81
O=[N+]([O-])c1cc(/C=N/Nc2nc3ccccc3[nH]2)ccc1O [TCMDC-139076]	6.997
COc1ccccc1CCNc1nc(C)cc(N[C@@H](CC(C)C)C(=O)NCCc2ccccc2)n1 [TCMDC-134807]	30.27
Cn1cccc1C(=O)C(=O)Nc1cccc(-c2ccc(-c3nc4ccc(C(F)(F)F)cc4[nH]3)cc2)c1 [TCMDC-136910]	0.09328
